Compound activity: PubChem BioAssay, Columbia University Molecular Screening Center
E-sel TNF inh: blocks E-selectin expression induced by TNF alpha | HUVEC TNFa-induced E-selectin immunofluorescence, high content | inhibition, % at 2 µM | 120,000 compounds, 0.71% hits | AID 1246;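 active means inhibition above the batch mean plus 3 SD, and confirmed as a hit on visual image review, cut at about 43% in these data; inconclusive means passes the inhibition cutoff but fails visual image review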;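 further: 0% = TNF-stimulated DMSO wells and 100% = unstimulated control wells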
VCAM1 TNFa inh: reduces TNF alpha induced VCAM1 expression in HUVEC; 95,000 compounds, 0.48% hits; inhibition, % at 2 µM; HUVEC TNFa-induced VCAM-1 immunofluorescence, high-content imaging;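 active means inhibition above the batch mean plus 3 SD, with images confirmed as a hit by eye, cut at about 37% in these data; inconclusive means inhibition above that limit but hit not confirmed in images; inactive means inhibition not above that limit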;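 further: 0% = TNF-stimulated DMSO wells and 100% = unstimulated control wells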
cytoskel mod: modifiers of cytoskeleton assembly | HUVEC TNFa F-actin phalloidin imaging, high content | inhibition, % at 2 µM | 91,000 compounds, 0.18% hits | AID 836;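 active means inhibition above the batch mean plus 3 SD and confirmed as a hit by visual image inspection, cut at about 30% in these data, passing the limit was not always enough; inconclusive means above the inhibition threshold but rejected on visual inspection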
TNFa cytotox: toxic to HUVEC cells under TNF alpha stimulation; 93,000 compounds, 0.17% hits; HUVEC TNFalpha-stimulated, Hoechst cell count, imaging; cell count reduction, % at 2 µM;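 active means cell count reduction exceeding the screen mean by over 5 SD, scaled to untreated wells per plate, cut at about 78% in these data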;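 further: cells counted after 24 h of TNF alpha exposure following the 1 h pretreatment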
* marks the source's active call; other numbers are inactive results. Hits are enriched below; roughly 1.1% of the tested compounds scored in any of these assays.

What do the screens show for `Cc1noc(C)c1CSc1nc2ccccc2[nH]1`?
E-sel TNF inh: -3.2; VCAM1 TNFa inh: 6.2; cytoskel mod: -16.4; TNFa cytotox: -20.8

Results for Cc1ccccc1-c1nc(CN2CCC(C(=O)NCCCN3CC(C)CC(C)C3)CC2)c(C)o1 (configuration not stated) ?
E-sel TNF inh: 17.5; VCAM1 TNFa inh: 42.8*; cytoskel mod: -36.2; TNFa cytotox: -8.1

Results for Cc1ccc(-c2nnc(N3CCN(C(=O)CN4C(=O)c5ccccc5C4=O)CC3)c3ccccc23)cc1 ?
E-sel TNF inh: 100.0*; VCAM1 TNFa inh: 2.8; cytoskel mod: 6.0; TNFa cytotox: -2.9

How did Cc1cccc(/N=C/c2c(O)n(Cc3ccc4c(c3)OCO4)c(=O)c3ccccc23)n1 do in these assays?
E-sel TNF inh: -6.7

Results for NC(=O)C1CCCN(C(=S)Nc2cccc3ccccc23)C1 (configuration not stated) ?
E-sel TNF inh: 69.6*

What do the screens show for `N=c1oc2c3c4c(cc2cc1C(=O)Nc1ccccc1)CCCN4CCC3`?
E-sel TNF inh: 30.9; VCAM1 TNFa inh: 26.0; cytoskel mod: 42.6*; TNFa cytotox: 9.9

What do the screens show for `CCSc1nnc(NC(=O)COc2ccc3ccccc3c2)s1`?
E-sel TNF inh: -5.3; VCAM1 TNFa inh: 0.1; cytoskel mod: -7.9; TNFa cytotox: -19.4

Results for Cc1cc(C(=O)NC2CCCc3ccccc32)c(C)o1 (configuration not stated) ?
E-sel TNF inh: 5.5; VCAM1 TNFa inh: 5.3; cytoskel mod: -32.0; TNFa cytotox: 11.3

How did CO/C([O-])=N/c1c[n+](-c2ccc(Cl)cc2)no1 do in these assays?
E-sel TNF inh: 58.7*; VCAM1 TNFa inh: -4.0; cytoskel mod: 29.9; TNFa cytotox: -8.5

How did Cc1c(C)c2ccc(OS(C)(=O)=O)c(C)c2oc1=O do in these assays?
E-sel TNF inh: -3.8

Results for CCCS(=O)(=O)N1CCC(C(=O)NCCCOC)CC1 ?
E-sel TNF inh: 100.0*; VCAM1 TNFa inh: -10.4; cytoskel mod: 2.0; TNFa cytotox: -2.6

How did O=C(Cc1ccccc1)NN1C(=O)C2C3C=CC(C3)[C@@H]2C1=O (some centres not stated) do in these assays?
E-sel TNF inh: 12.7

How did O=c1c2ccccc2nc2n1C(CSCc1ccc(Cl)cc1Cl)CS2 (configuration not stated) do in these assays?
VCAM1 TNFa inh: 1.0; cytoskel mod: 0.3; TNFa cytotox: -14.0

What do the screens show for `CCN1CCN(C(CNS(=O)(=O)c2ccc(OC)cc2)c2cccnc2)CC1` (configuration not stated)?
E-sel TNF inh: -35.1

Results for CCOC(=O)c1cc(C(=O)OCC)c2cccc(C)n2c1=O ?
E-sel TNF inh: 14.2; VCAM1 TNFa inh: -7.9; cytoskel mod: 7.2; TNFa cytotox: -22.0

How did O=C(/C=C/c1ccccc1)N1CCC(Cc2ccccc2)CC1 do in these assays?
E-sel TNF inh: 91.6*; VCAM1 TNFa inh: -25.2; cytoskel mod: -8.1

What do the screens show for `CCOC(=O)C(C(C)=O)C(c1ccc(OCCC(C)C)cc1)C(C(C)=O)C(=O)OCC` (configuration not stated)?
E-sel TNF inh: -11.4; VCAM1 TNFa inh: 3.1; cytoskel mod: -13.1; TNFa cytotox: -8.7

How did COc1ccc(N2C(=O)CC(Sc3nnc(-c4ccccc4)o3)C2=O)cc1 (configuration not stated) do in these assays?
E-sel TNF inh: -38.2

Results for COc1ccc(C(CC(=O)NCc2ccccc2)Sc2n[nH]c(-c3ccccc3)n2)cc1 (configuration not stated) ?
E-sel TNF inh: 92.1*

What do the screens show for `O=C(OCn1ncc(Br)c(Br)c1=O)c1ccccc1Cl`?
VCAM1 TNFa inh: 34.3; cytoskel mod: -4.3; TNFa cytotox: 32.2

What do the screens show for `O=C(c1ccccc1)N1CCN(c2ccccc2F)CC1`?
E-sel TNF inh: 70.7*; VCAM1 TNFa inh: 0.4; cytoskel mod: 3.2; TNFa cytotox: 10.1

How did Cc1csc(SCC(=O)Nc2ncc(Cl)c(C)c2Cl)n1 do in these assays?
VCAM1 TNFa inh: -6.4; cytoskel mod: -0.1; TNFa cytotox: -4.7

How did O=S(=O)(c1ccc(Cl)cc1)c1snnc1-c1ccccc1 do in these assays?
E-sel TNF inh: 5.5; VCAM1 TNFa inh: 49.9*; cytoskel mod: -8.8; TNFa cytotox: 10.5

Results for Cc1cnc(C(=O)OCC(=O)c2csc(N3CCCCC3)n2)cn1 ?
E-sel TNF inh: -11.6; VCAM1 TNFa inh: 9.8; cytoskel mod: 46.1; TNFa cytotox: -41.8

How did O=C(NCN1C(=O)C2C3C=CC(C3)C2C1=O)Nc1nncs1 (configuration not stated) do in these assays?
E-sel TNF inh: 99.9*; VCAM1 TNFa inh: 11.0; cytoskel mod: 0.3; TNFa cytotox: 57.8

How did CCOc1cc(C(=O)OCC(=O)c2c(C)[nH]c3ccccc23)ccc1OCC(=O)N1CCOCC1 do in these assays?
E-sel TNF inh: -10.9; VCAM1 TNFa inh: 37.6; cytoskel mod: 50.5*; TNFa cytotox: 77.9

How did CCn1c(SCC(=O)NC(C)c2ccccc2)nc2ccccc21 (configuration not stated) do in these assays?
E-sel TNF inh: -26.7; VCAM1 TNFa inh: 62.7*; cytoskel mod: -8.5; TNFa cytotox: 28.5

What do the screens show for `CN(C)c1ncc(S(=O)(=O)c2ccc(Cl)cc2)c(-c2ccccc2)n1`?
E-sel TNF inh: 8.4; VCAM1 TNFa inh: 12.1; cytoskel mod: 10.5; TNFa cytotox: 1.9

Results for CCN(C(=O)COC(=O)c1cc(-c2cccc3ccccc23)nc2ccccc12)C1CCS(=O)(=O)C1 (configuration not stated) ?
E-sel TNF inh: 13.2

Results for CCOC(=O)c1ccc(Nc2cc(C)nc(N3CCOCC3)n2)cc1 ?
E-sel TNF inh: 67.3*; VCAM1 TNFa inh: -8.8; cytoskel mod: -17.2; TNFa cytotox: -39.8

What do the screens show for `O=C(NCCc1ccccc1)C(=O)c1c(-c2ccccc2)[nH]c2ccccc12`?
E-sel TNF inh: -13.4

How did COc1cc(C(=O)OCCNC(=O)c2ccncc2)cc(OC)c1OC do in these assays?
E-sel TNF inh: 61.8*

Results for CCCCCOc1ccc(Br)cc1/C(C)=N/NC1=NCCN1 ?
E-sel TNF inh: 4.0; VCAM1 TNFa inh: 47.8; cytoskel mod: 49.3*; TNFa cytotox: 50.8

What do the screens show for `CCC(C(=O)N1CCc2cc(OC)c(OC)cc2C1)c1ccccc1` (configuration not stated)?
E-sel TNF inh: 99.9*; VCAM1 TNFa inh: 11.5; cytoskel mod: 30.1; TNFa cytotox: -17.9

Results for N#CC(C#N)=C/C(C#N)=C(/N)N1CCN(c2ccc(Cl)cc2)CC1 ?
E-sel TNF inh: 97.3*; VCAM1 TNFa inh: -1.4; cytoskel mod: 26.5; TNFa cytotox: -3.4

What do the screens show for `COc1ccc(-c2nnc(SCC(=O)N3CCN(c4ccccc4)CC3)o2)cc1OC`?
E-sel TNF inh: -14.7

Results for O=C(c1ccc2snnc2c1)N1CCCCC1 ?
E-sel TNF inh: -3.6; VCAM1 TNFa inh: -4.3; cytoskel mod: -11.2; TNFa cytotox: -12.7

Results for CS(=O)(=O)Nc1ccc(C(=O)N2CCN(c3ccccc3F)CC2)cc1 ?
E-sel TNF inh: 10.2; VCAM1 TNFa inh: 27.5; cytoskel mod: -33.1; TNFa cytotox: -13.4

What do the screens show for `Fc1ccc(C2=CC(c3ccco3)n3ncnc3N2)cc1` (configuration not stated)?
E-sel TNF inh: 4.3

Results for COc1cccc(-n2c(SC3CCOC3=O)nc3ccccc3c2=O)c1 (configuration not stated) ?
E-sel TNF inh: 95.7*; VCAM1 TNFa inh: -0.5; cytoskel mod: 2.9; TNFa cytotox: -16.4
